HT1080-NT tox – kills 2HG-producing HT-1080-NT fibrosarcoma cells; Potency, µM (titrated, usually from 46.1 µM), inactives show at the top dose activity, negative = less viability, actives largely listed as cytotoxic; AID 686970; 360,000 compounds, 1.6% hits; HT-1080-NT fibrosarcoma viability, CellTiter-Glo ATP luminescence, 48 h;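 also: NT is the 2HG producing partner of a matched IDH1 knockdown line; potency is read from the fitted curve at half-maximal effect; 0% = DMSO-treated cells and -100% = media-only wells without cells; nearly all actives have a fitted effect of over 55% in size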
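Viability of the 2HG-overproducing fibrosarcoma line after 48 hours of compound exposure at 37 degrees C was determined by luminescence with CellTiter-Glo, and concentration-effect curves were then fitted and categorized.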
IL1B secr inh – inflammasome signaling inhibition, IL-1 beta readout | THP-1 LPS/ATP IL-1B secretion, AlphaLISA, 16 h; active compounds read low | activity change, % at 57.5 µM | 360,000 compounds, 4.7% hits | AID 743279; in the data active = activity change below about -50%; inconclusive = mostly about -30% to -49%
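THP-1 cells pretreated 1 hr with compounds (up to 57.5 uM final), then stimulated with LPS (250 ng/mL final) plus ATP (1.25 mM final); secreted IL-1B measured by AlphaLISA after 16 hr, decreased signal indicating inhibition.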
uPA surface inh – blocks generation of uPA at the cell surface; cell surface uPA generation assay, qHTS; Potency, µM (titrated, usually from 38.3 µM), without a hit: top-dose activity change, negative = inhibition, usual class: inhibitors; 330,000 compounds, 0.31% hits; active = well fitted inhibition curve with a large enough effect; inconclusive = small, poorly fitted or top-dose-only effect; inactive = no such curve, though single readings can be large or run the other way; tested in mouse RAW 264.7 cells; also: potency is read from the fitted curve at half-maximal effect; nearly all actives have a fitted effect of over 55% in size
DT40 TDP1 no CPT – qHTS for Inhibitors of human tyrosyl-DNA phosphodiesterase 1 (TDP1): qHTS in cells in absence of CPT; DT40 Tdp1-/- hTDP1 cells, no CPT, ATP luminescence, 48 h; Potency, µM (series often up to 46.2 µM), for inactives: at the highest dose activity change, negative = growth inhibition, actives largely listed as inhibitors; 420,000 compounds, 15% hits; also: potency is read from the fitted curve at half-maximal effect; nearly all actives have a fitted effect of over 55% in size
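DT40 Tdp1-/-;hTDP1 cells, no CPT (DMSO vehicle only), 400 cells/well; compounds pin-transferred; ≥48 hr, 37 °C; CellTiter-Glo 30 min RT dark, luminescence read.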
TDP1 cell CPT – DT40-hTDP1 cell growth loss with CPT. chicken DT40 Tdp1-/-;hTDP1 cells + 20 nM CPT, ATP luminescence, 48 h. Potency, µM (titrated, usually from 46.2 µM), inactives show at the highest dose activity change, negative = growth inhibition, most hits filed as inhibitors. 420,000 compounds, 12% hits; also: potency is read from the fitted curve at half-maximal effect; nearly all actives have a fitted effect of over 55% in size
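Cell growth measured by CellTiter-Glo luminescence after a minimum 48 h, 37 C compound exposure with 20 nM CPT in Tdp1-knockout DT40 cells stably expressing hTDP1, seeded 400/well; qHTS titration format.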
HT1080 IDH1KD tx – toxicity to HT-1080 IDH1 knockdown cells (counter line). HT-1080 IDH1 knockdown viability, ATP luminescence, 48 h. Potency, µM (top dose mostly 46.1 µM), for the others: at the highest dose activity, negative = toxicity, hits mostly cytotoxic. 360,000 compounds, 2% hits;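 also: potency is read from the fitted curve at half-maximal effect; 0% = DMSO wells and -100% = cell-free medium wells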
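Cytotoxicity counter-line: IDH1KD HT-1080, 48 h, CellTiter-Glo. Curves classed by r2, magnitude and activity.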
Starred values were filed as active, the others as inactive; ? = inconclusive; · = no result shown; [ ] = dose if it differs, or a comment. The list is not random: actives were taken first. Their share in the collection is about 19%. Unless noted, calls follow the shape of the dose curve; as a rule, active = well fitted curve in the direction sought with a large enough effect; inconclusive = small, poorly fitted or top-dose-only effect, or another doubt; inactive = no such curve, though single readings can be large; an effect the other way counts as inactive or inconclusive. Unless noted, % is scaled to controls: 0 for no effect and ±100 for the full control effect.

SMILES	HT1080-NT tox	IL1B secr inh	uPA surface inh	DT40 TDP1 no CPT	TDP1 cell CPT	HT1080 IDH1KD tx
Cc1cccc(C)c1Nc1nc2ccccc2o1	14%	9	-7%	?	?	11%
Cc1cc2nc(-c3ccc(OCc4ccc(F)cc4)cc3)cc(C(F)(F)F)n2n1	·	·	·	-25%	-17%	·
CCOc1cc(N2CCOCC2)c(OCC)cc1NC(=O)CCS(=O)(=O)c1ccc(Cl)cc1	1%	5	5%	1.8µM*	4.1µM*	1%
O=C(N/N=C1/CC2CCC1C2)c1cc2ccccc2cc1O (configuration not stated)	?	89	1%	21µM*	23µM*	?
O=C(NCc1ccccc1)c1ccc2c(c1)nc1n2CCOC1	·	·	·	-5%	-12%	·
Cc1cc(-n2c(SCC(=O)NCc3ccccc3)nc3ccsc3c2=O)ccc1Cl	·	·	·	?	16µM*	·
CCC(C(=O)NCCCN1CCN(C)CC1)n1nc(C)c2sc3ccccc3c2c1=O (configuration not stated)	-9%	-1	-8%	8%	2%	0%
Nn1c(SC/C=C/c2ccccc2)nnc1-c1cccnc1	2%	0	-3%	-17%	-2%	12%
COc1ccc(CN2CCN(C(c3ccc(F)cc3)c3ccc(F)cc3)CC2)c(OC)c1OC	?	-24	?	2.9µM*	2.6µM*	?
CCCCC(=O)N(C)c1c(CC)nc2c(OCC=C(C)C)cccn12	?	41	·	21µM*	?	?
COc1ccc(OC)c(NC(=O)Nc2cc(NC(=O)Nc3cc(OC)ccc3OC)c(C)nc2C)c1	18µM*	56	-6%	?	-9%	23µM*
CCn1c(N2CCN(C(=O)c3ccco3)CC2)nc2ccccc21	9%	-1	-3%	-3%	1%	13%
COc1ccc(-n2c(=O)c3ccccc3n(CC(=O)NCCc3ccc(OC)c(OC)c3)c2=O)cc1	·	·	·	-2%	-4%	·
O=C(COC(=O)c1cc[n+]([O-])cc1)NC(=O)c1ccc(OC(F)F)cc1	-5%	-18	9%	-6%	-8%	27%
O=C(Nc1ccc(NC(=O)c2ccco2)nc1)c1ccco1	-25%	-7	-13%	-19%	-2%	-12%
Cc1c(O)ccc2c1OC(C)(C)CC2	14%	·	·	4µM*	5.6µM*	15%
Cc1cccc(CC(=O)NCCS(=O)(=O)N2CCN(c3ccccc3)CC2)c1	2%	25	·	?	?	-8%
CCN(CC)C(=O)C1=C(C)N(Cc2ccc(C(C)(C)C)cc2)C(=O)C(CC(=O)NCCCN(C)C)C1 (configuration not stated)	-18%	-12	·	-4%	-8%	7%
C#CCOc1ccc(/C=C2/C(=O)ON=C2C)cc1Br	-4%	-27	1%	26µM*	23µM*	2%
Cc1ccc(Nc2nc(N)nc(CN3CCN(Cc4ccc5c(c4)OCO5)CC3)n2)cc1Cl	?	?	-8%	?	?	-18%
Cc1cc(C)n(-c2ccc(C(=O)Nc3ccc4c(c3)OCO4)cc2)n1	-10%	-54*	-5%	?	?	-9%
COC(=O)c1[nH]c2c(c1C)C(=O)CC(c1ccccc1)C2 (configuration not stated)	0.45µM*	45	?	1.3µM*	1.3µM*	?
O=C(NCCc1cccc(Cl)c1)c1ccc(OC2CCN(Cc3ccccn3)CC2)cc1	?	?	?	16µM*	29µM*	?
O=C(CC1SC(=O)N(c2ccccc2)C1=O)Nc1ccc(Br)cc1 (configuration not stated)	12%	4	-2%	5.8µM*	2.6µM*	7%
O=C(CS(=O)(=O)Cc1ccccc1)N1CCN(c2cccc(C(F)(F)F)c2)CC1	0%	-5	0%	?	?	-5%
SMILES	HT1080-NT tox	IL1B secr inh	uPA surface inh	DT40 TDP1 no CPT	TDP1 cell CPT	HT1080 IDH1KD tx
CCOC(=O)N1CCN(Cc2ccc3c(c2)CN(C(=O)c2noc4c2CCCC4)CCO3)CC1	·	·	·	21µM*	-13%[9.04 µM]	·
COc1cccc(NC(=O)c2ccc3[nH]c(C)cc(=O)c3c2)c1	·	·	·	?	-16%	·
COc1ccc2nc(N/C(N)=N/C(=S)Nc3c(C)cccc3C)nc(C)c2c1	-6%	-63*	?	21µM*	16µM*	1%
CC(C)NCCCOc1ccc(Cl)cc1Br	?	-13	9%	?	18µM*	?
COc1ccccc1C1CCN(Cc2ccc3ccccc3c2)CC1	?	-61*	-6%	?	?	23µM*
COc1ccc(CCC(=O)NC2CCCN(Cc3ccc(Cl)cc3)C2)cc1OC (configuration not stated)	1%	5	4%	?	-26%	1%
COc1cccc(NS(=O)(=O)c2cc(-c3cnc(C4CC4)o3)ccc2C)c1	·	·	·	0.58µM*	0.92µM*	·
Cc1ccc(-n2nc(C)c3c(C)c(CCC(=O)NCCCOC(C)C)c(C)nc32)cc1	-5%	20	7%	?	23µM*	-2%
O=C(c1ccc(F)cc1)N1CCCC(C(=O)N2CCN(c3ccccc3)CC2)C1 (configuration not stated)	12%	3	6%	?	-15%	12%
Nc1ccccc1C=C1Cc2ccccc2C1=O	-9%	10	-12%	-26%	11%	-17%
CCC(C(=O)Nc1c(C)cccc1C)n1c(-c2ccc(=O)[nH]c2)nc2ccccc21 (configuration not stated)	-2%	33	·	-4%	0%	11%
Cc1cc(C)cc(-n2ncc3c2CCCC3NC(=O)c2csnn2)c1 (configuration not stated)	12%	-26	7%	-1%	-15%	-1%
Cc1c(C(=O)NCCC#N)sc(=O)n1Cc1ccccc1F	34%	24	·	20%	-12%	23%
COc1ccccc1CNC(=O)CS(=O)(=O)Cc1nc(-c2ccccc2C)oc1C	·	·	·	-25%	-9%	·

Screening results: PubChem, National Center for Advancing Translational Sciences (NCATS)
